# GC-B act = GC-B (human) receptor activation; P20594; actives 0.11% (n = 370,000); AID 1920062; HEK293-GC-B cells, CNP EC30, cGMP TR-FRET; 0% at EC30 CNP, 100% saturating CNP; activation, % at 10 µM;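 active means activation at 10 µM reaching about 35% in either raw or pattern-adjusted values, limit read from the data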
# ADAM10 inh = inhibits human ADAM10 | O14672 | recombinant ADAM10, EDANS/DABCYL FRET peptide cleavage, 3 h | inhibition, % at 7 µM | actives 0.62% (n = 370,000);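 active means inhibition above a per-campaign cutoff equal to the mean of compounds falling between control-based bounds plus 3 SD, cut at about 20% in these data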;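 further: 0% = DMSO wells while the 100% control is not disclosed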
# ADAM17 inh = ADAM17 inhibition, QFRET primary screen. actives 0.83% (n = 370,000). P78536. inhibition, % at 6.95 µM. recombinant ADAM17, EDANS/DABCYL FRET peptide cleavage;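 active means inhibition above the mean of compounds lying between control limits plus 3 SD, set per campaign, cut at about 8.5% in these data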;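 further: 0% = DMSO-only wells as the low control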
# proKLK7 act = activators of human kallikrein-7 zymogen; purified proKLK7, EDANS-DABCYL substrate fluorescence; 100% is mature enzyme control, 0% vehicle; activation, % at 7 µM; P49862; AID 652039; actives 0.9% (n = 370,000);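 active means activation above the mean of all tested compounds plus 3 SD, computed per campaign excluding outliers beyond control limits, cut at about 13% in these data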
# Target sequence (P49862 whole entry, looked up): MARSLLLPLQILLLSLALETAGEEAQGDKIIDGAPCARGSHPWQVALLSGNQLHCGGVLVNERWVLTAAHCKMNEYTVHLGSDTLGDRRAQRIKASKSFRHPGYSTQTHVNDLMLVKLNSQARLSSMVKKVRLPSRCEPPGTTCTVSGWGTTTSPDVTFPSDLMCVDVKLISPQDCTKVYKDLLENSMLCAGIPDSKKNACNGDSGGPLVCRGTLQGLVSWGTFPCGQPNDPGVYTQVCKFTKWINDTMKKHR
# NPR1 activator = GC-A (human) enzyme activation. HEK293 GC-A cells, cGMP TR-FRET, EC30 ANP; 0% at EC30 ANP, 100% saturating ANP. activation, % at 10 µM. actives 0.14% (n = 370,000); in the data active means activation above about 40%
# ADAM10 ctr = inhibits human ADAM10 in ADAM17 exosite counter-screen; shares compounds with ADAM17 inh; recombinant ADAM10, EDANS/DABCYL FRET peptide cleavage, 3 h; inhibition, % at 6.95 µM; actives 47% (n = 2,900); AID 743256;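 active means mean inhibition over the triplicate runs exceeds the activity threshold set in the earlier primary screen, cut at about 20% in these data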;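 further: 0% = DMSO wells and 100% = marimastat wells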
# ADAM17 confirm = confirmation of inhibitors of human ADAM17; shares compounds with ADAM17 inh; recombinant ADAM17, EDANS/DABCYL QFRET peptide cleavage; inhibition, % at 6.95 µM; actives 65% (n = 2,900); AID 743257;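 active means mean inhibition across replicates above the hit cutoff set in the primary screen, cut at about 8.5% in these data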;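 further: 0% = DMSO wells and 100% = marimastat wells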
# * = called active by the depositor; · = no result shown. The list is not random: actives were taken first. Their share in the collection is about 2.2%.
SMILES,GC-B act,ADAM10 inh,ADAM17 inh,proKLK7 act,NPR1 activator,ADAM10 ctr,ADAM17 confirm
COc1cc(C(O)c2nc(-c3csc4ccccc34)cs2)ccc1F (stereo not given),-3,12,10*,0,-3,23*,17*
O=S(=O)(Nc1ccc(-c2csc(-c3ccccc3)n2)cc1)c1ccc(F)cc1,-7,16,11*,-1,-1,20*,19*
CN(CC(=O)Nc1ccc(S(=O)(=O)N2CCCC2)cc1)Cc1cccc(Cl)c1Cl,-1,14,10*,0,2,8,8
Cc1ccccc1C(=O)c1c[nH]c(C(=O)NCC2CCCO2)c1 (stereo not given),-5,9,9.2*,1,-2,-10,1
C[C@@H]1[C@@H](O)C[C@@]2(CC(=O)c3ccccc3O2)O[C@H]1c1ccccc1,-14,-1,-2,0,-8,·,·
Cc1ccc(C)c(NC(=O)c2cccc(Oc3ccc([N+](=O)[O-])cc3Cl)c2)c1,11,19,9.0*,1,-6,29*,16*
Cc1ccc(COC[C@H](CC(C)C)N2CCN(C(=O)c3cccc(C(F)(F)F)c3)CCC2=O)cc1,-2,-2,3,0,-4,·,·
COc1ccccc1NC(=O)N(C)C[C@@H]1OCc2cnnn2CCCC(=O)N([C@@H](C)CO)C[C@H]1C,-1,-1,8.8*,1,2,-5,-2
Cc1ccccc1S(=O)(=O)Cc1ccc(C(=O)N2CC(C)CC(C)C2)o1 (stereo not given),-1,-4,3,1,3,·,·
O=C(CNC(=O)c1ccccc1F)N/N=C/c1cc(Br)ccc1OCc1ccccc1,-5,19,8.8*,0,-3,32*,15*
CCc1ccc(N(CC(=O)Nc2nc3ccc(C)cc3s2)S(=O)(=O)c2c(C)noc2C)cc1,-8,16,9.7*,0,-3,46*,26*
Cc1nc2ccc(NC(=O)c3ccc(F)cc3F)cc2c(=O)[nH]1,-5,-46,-11,0,2,·,·
CCN(CC)C(=O)C1CC(=O)N(c2ccc(F)c(Cl)c2)C1 (stereo not given),6,7,9.5*,0,-7,-5,-1
N#Cc1cccc(NC(=O)c2cc(C3CCCCN3S(=O)(=O)c3ccccc3)on2)c1 (stereo not given),7,14,12*,-1,-3,18,12*
CCN(CCNC(=O)Nc1ccc(Cl)cc1)c1ccccc1,0,16,9.8*,1,0,37*,19*
CC1=C(C#N)C(c2ccc(O)cc2)C2=C(CCCC2=O)N1 (stereo not given),-1,-200,-75,3,1,·,·
C=CCn1c(N)c(C(=O)Nc2ccccc2)c2nc3ccccc3nc21,-14,-73,-21,-5,11,·,·
CCOC(=O)C1=CCN(S(=O)(=O)c2ccc(C)cc2)C1c1cccs1 (stereo not given),-10,17,11*,0,-2,6,7
CCCCOCCCNC(=O)C[C@@H]1C(=O)N(Cc2ccc(OC)cc2)/C2=C/CCCCC[C@@]21C(=O)OCC,-5,5,2,1,-3,·,·
CC(C)(C)c1ccc(NC(=O)COC(=O)c2ccc(NS(=O)(=O)c3ccc(F)c(F)c3)cc2)cc1,2,14,9.6*,0,-2,42*,20*
O=C(c1c(F)cccc1F)N1CCC(Oc2cccnc2)CC1,1,-5,-5,0,-1,·,·
O=C(Nc1ccc(F)cc1)OCc1cn(Cc2ccc(F)cc2F)nn1,0,5,-1,0,0,·,·
O=C(Nc1ccccc1)C1=C[C@@H](C2CCCCC2)C[C@@H](OCc2ccc(CO)cc2)O1,-5,18,8.7*,0,0,19,13*
O=C(OCCN1CCN(C2CN(Cc3cn(Cc4ccc([N+](=O)[O-])cc4)nn3)S(=O)(=O)C2)CC1)c1cc2ccccc2o1 (stereo not given),2,1,-3,0,-2,·,·
CCOC(=O)[C@@]12CCCC=C1N(CCc1ccc(Cl)cc1)C(=O)[C@H]2CC(=O)NCc1ccccc1,-2,10,4,0,0,·,·
